Assay results from PubChem BioAssay (NCI).
Compounds without any hit were thinned out: in the full panel of roughly 83,000, 20% have a hit.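 96-well plates, one dose, 48 hours. Percent growth reported; active if below 10.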 Activity calls are given as the source filed them.

Columns and labels:
Assay in all cases: NCI-60 one-dose screen, 48 h (100 = growth as untreated, 0 = no growth, -100 = all killed)
Settings in all cases: 10 µM unless noted
SR leukemia = test system: SR leukemia
RPMI-8226 leukemia = test system: RPMI-8226 leukemia
OVCAR-8 ovarian = test system: OVCAR-8 ovarian
OVCAR-5 ovarian = test system: OVCAR-5 ovarian
OVCAR-4 ovarian = test system: OVCAR-4 ovarian
SK-OV-3 ovarian = test system: SK-OV-3 ovarian
IGROV1 ovarian = test system: IGROV1 ovarian
OVCAR-3 ovarian = test system: OVCAR-3 ovarian
HS 578T breast = test system: HS 578T breast
NCI/ADR-RES ovarian = test system: NCI/ADR-RES ovarian
T-47D breast = test system: T-47D breast
BT-549 breast = test system: BT-549 breast
MDA-MB-435 melanoma = test system: MDA-MB-435 melanoma
SW-620 colon = test system: SW-620 colon
MCF7 breast = test system: MCF7 breast
HCT-116 colon = test system: HCT-116 colon
HCC-2998 colon = test system: HCC-2998 colon
KM12 colon = test system: KM12 colon

Measured: growth

CS(=O)(=O)Nc1cc(-c2ccc3ncc(C#N)c(NCc4ccccc4F)c3c2)cnc1Cl
active: SR leukemia 3.57% | RPMI-8226 leukemia -22% | OVCAR-8 ovarian 7.93% | SK-OV-3 ovarian -13.7% | IGROV1 ovarian -29.1% | OVCAR-3 ovarian 3.41% | HS 578T breast -22% | T-47D breast 3.78% | BT-549 breast -8.8% | MDA-MB-435 melanoma 6.84% | SW-620 colon 8.38% | MCF7 breast 4.76% | HCT-116 colon 4.1% | HCC-2998 colon -1.68%
inactive: OVCAR-5 ovarian 16.8% | OVCAR-4 ovarian 12.6% | NCI/ADR-RES ovarian 25% | KM12 colon 11.5%

CNc1ncc2cc(-c3ccc(-c4ncccc4F)cc3Cl)c(=O)n(CC3OCC(N)CO3)c2n1 (stereo not drawn)
active: IGROV1 ovarian -2.32%
inactive: SR leukemia 32.2% | RPMI-8226 leukemia 96.1% | OVCAR-8 ovarian 65.6% | OVCAR-5 ovarian 44.1% | OVCAR-4 ovarian 117% | SK-OV-3 ovarian 75.8% | OVCAR-3 ovarian 90.7% | HS 578T breast 34.6% | NCI/ADR-RES ovarian 79.4% | T-47D breast 72.5% | BT-549 breast 82.1% | MDA-MB-435 melanoma 105% | SW-620 colon 99.1% | MCF7 breast 101% | HCT-116 colon 80.2% | HCC-2998 colon 100% | KM12 colon 95.7%

COc1ccc(Cn2cc3c(c2-c2cc(OC)c(OC)c(OC)c2)CCc2c(CN4CCCC4)noc2-3)cc1
active: OVCAR-3 ovarian -16% | NCI/ADR-RES ovarian 9.19% | MDA-MB-435 melanoma -39.2%
inactive: SR leukemia 29% | RPMI-8226 leukemia 21% | OVCAR-8 ovarian 42.5% | OVCAR-5 ovarian 27.9% | OVCAR-4 ovarian 55.2% | SK-OV-3 ovarian 41% | IGROV1 ovarian 29.9% | HS 578T breast 10.3% | T-47D breast 42.9% | BT-549 breast 76% | SW-620 colon 26.4% | MCF7 breast 15.5% | HCT-116 colon 18% | HCC-2998 colon 24.9% | KM12 colon 14.9%

C=C=COc1cccc(/C(N)=N/C(N)=N/c2nc3ccccc3s2)c1
inactive: RPMI-8226 leukemia 106% | OVCAR-8 ovarian 62.8% | OVCAR-5 ovarian 83.4% | OVCAR-4 ovarian 89.4% | SK-OV-3 ovarian 102% | IGROV1 ovarian 57.7% | OVCAR-3 ovarian 100% | HS 578T breast 59.9% | NCI/ADR-RES ovarian 88.5% | T-47D breast 63.1% | BT-549 breast 56% | MDA-MB-435 melanoma 77.8% | SW-620 colon 94.9% | MCF7 breast 93.1% | HCT-116 colon 25.1% | HCC-2998 colon 102% | KM12 colon 71.1%
active: SR leukemia 6.37%

N/C(=N\C(N)=N\c1nc2ccccc2s1)c1ccc(C(F)(F)F)cc1
inactive: RPMI-8226 leukemia 46.5% | OVCAR-8 ovarian 55.8% | OVCAR-5 ovarian 105% | OVCAR-4 ovarian 94.6% | SK-OV-3 ovarian 124% | IGROV1 ovarian 80.5% | OVCAR-3 ovarian 91.2% | HS 578T breast 86.9% | NCI/ADR-RES ovarian 30.4% | T-47D breast 69% | BT-549 breast 101% | MDA-MB-435 melanoma 93% | SW-620 colon 106% | MCF7 breast 77.9% | HCT-116 colon 56.4% | HCC-2998 colon 94% | KM12 colon 61.6%
active: SR leukemia 9.02%

Nc1ncc(-c2ccc3ncnc(N4CCc5cc(F)c(F)cc54)c3c2)cn1
inactive: SR leukemia 23.9% | OVCAR-8 ovarian 33.3% | OVCAR-5 ovarian 38.1% | OVCAR-4 ovarian 43.9% | OVCAR-3 ovarian 26.3% | NCI/ADR-RES ovarian 35.8% | BT-549 breast 12.3% | MDA-MB-435 melanoma 30.2% | SW-620 colon 54.4% | MCF7 breast 14.4% | HCT-116 colon 28.9% | HCC-2998 colon 31.9% | KM12 colon 45.3%
active: RPMI-8226 leukemia 4.99% | SK-OV-3 ovarian 9.09% | IGROV1 ovarian -6.07% | HS 578T breast -15.4% | T-47D breast 4.14%

COC(=O)C1(C)CCC[C@]2(C)[C@H]3C[C@H]4C(C(C)C)=C[C@]3(CC[C@@H]12)[C@H]1[C@@H]4[C@@H](OC(=O)c2ccco2)CC[C@@H]1OC(=O)c1ccco1 (stereo partly drawn)
inactive: SR leukemia 93.4% | RPMI-8226 leukemia 99.5% | OVCAR-8 ovarian 100% | OVCAR-5 ovarian 107% | OVCAR-4 ovarian 103% | SK-OV-3 ovarian 115% | IGROV1 ovarian 99.4% | OVCAR-3 ovarian 123% | HS 578T breast 110% | NCI/ADR-RES ovarian 107% | T-47D breast 98.9% | BT-549 breast 99.8% | MDA-MB-435 melanoma 104% | SW-620 colon 102% | MCF7 breast 98.3% | HCT-116 colon 110% | HCC-2998 colon 108% | KM12 colon 105%

O=C(CN1CCN(c2cc(=O)[nH]c3ccc(F)cc23)CC1)Nc1ccc(Cl)cc1
inactive: SR leukemia 84.3% | RPMI-8226 leukemia 104% | OVCAR-8 ovarian 33.3% | OVCAR-5 ovarian 86.2% | OVCAR-4 ovarian 29.7% | SK-OV-3 ovarian 65.1% | IGROV1 ovarian 67.1% | OVCAR-3 ovarian 60.5% | HS 578T breast 34.6% | NCI/ADR-RES ovarian 76% | T-47D breast 66.3% | BT-549 breast 47.6% | MDA-MB-435 melanoma 96% | SW-620 colon 93.8% | MCF7 breast 58.8% | HCT-116 colon 57.6% | HCC-2998 colon 92.3% | KM12 colon 91.6%

NS(=O)(=O)c1ccc(Nc2nc(N/N=C/c3ccccn3)nc(Nc3ccccc3)n2)cc1
active: OVCAR-8 ovarian 3.72% | OVCAR-5 ovarian 9.36% | OVCAR-4 ovarian -20.3% | SK-OV-3 ovarian -31.4% | IGROV1 ovarian -30.3% | OVCAR-3 ovarian -15.8% | HS 578T breast -18.8% | T-47D breast -18.4% | BT-549 breast -20.5% | MDA-MB-435 melanoma -84.9% | SW-620 colon -17.8% | MCF7 breast 1.45% | HCT-116 colon -30% | HCC-2998 colon -74.8% | KM12 colon 4.15%
inactive: SR leukemia 12.5% | RPMI-8226 leukemia 36.6% | NCI/ADR-RES ovarian 49%

O=S(=O)(NCCNc1nccc(-n2cnc3ccccc32)n1)c1ccc(Cl)cc1
inactive: SR leukemia 96.3% | RPMI-8226 leukemia 99.4% | OVCAR-8 ovarian 102% | OVCAR-5 ovarian 91.7% | OVCAR-4 ovarian 95.2% | SK-OV-3 ovarian 112% | IGROV1 ovarian 98.2% | OVCAR-3 ovarian 106% | HS 578T breast 88.1% | NCI/ADR-RES ovarian 97.8% | T-47D breast 97.1% | BT-549 breast 99.3% | MDA-MB-435 melanoma 100% | SW-620 colon 100% | MCF7 breast 87.9% | HCT-116 colon 94.6% | HCC-2998 colon 101% | KM12 colon 97.1%

CCCCCc1ccc(S(=O)(=O)Nc2cccc(-c3csc(NC(=O)CCCCCN4CCN(C)CC4)n3)c2)cc1
inactive: OVCAR-8 ovarian 81.9% | OVCAR-5 ovarian 88.8% | OVCAR-4 ovarian 71.4% | SK-OV-3 ovarian 97.9% | IGROV1 ovarian 69.6% | OVCAR-3 ovarian 37.1% | HS 578T breast 72.2% | NCI/ADR-RES ovarian 89.8% | T-47D breast 43.7% | BT-549 breast 93.5% | KM12 colon 57.4%
active: SR leukemia -31.4% | RPMI-8226 leukemia -22.5% | MDA-MB-435 melanoma -33.8% | SW-620 colon -27.1% | MCF7 breast -1.18% | HCT-116 colon -36.2% | HCC-2998 colon -18%

O=C(Nc1cccc(C(F)(F)F)c1)c1cc(-c2ccc(F)cc2F)ccc1O
inactive: SR leukemia 24% | OVCAR-8 ovarian 11.5% | OVCAR-4 ovarian 12.4% | IGROV1 ovarian 10.4% | SW-620 colon 10.8% | HCC-2998 colon 15.2%
active: RPMI-8226 leukemia -10.3% | OVCAR-5 ovarian 9.98% | SK-OV-3 ovarian -0.0407% | OVCAR-3 ovarian 9.88% | HS 578T breast -5.22% | NCI/ADR-RES ovarian 4.03% | T-47D breast 2.56% | BT-549 breast 1.83% | MDA-MB-435 melanoma 4.23% | MCF7 breast 2.4% | HCT-116 colon 3.8% | KM12 colon 3.77%

O=C1[C@H]2Cc3c([nH]c4ccccc34)[C@@H](c3ccc(Cl)cc3)N2C(=O)CN1C1CCN(Cc2ccccc2)CC1
inactive: SR leukemia 10.4% | RPMI-8226 leukemia 17% | OVCAR-8 ovarian 72.7% | OVCAR-5 ovarian 74.8% | OVCAR-4 ovarian 49.1% | SK-OV-3 ovarian 79.7% | IGROV1 ovarian 33.5% | OVCAR-3 ovarian 47.7% | HS 578T breast 68.1% | NCI/ADR-RES ovarian 51.3% | T-47D breast 55.9% | BT-549 breast 83.9% | MDA-MB-435 melanoma 43.8% | SW-620 colon 62.5% | MCF7 breast 12.6% | HCT-116 colon 33% | HCC-2998 colon 40.3% | KM12 colon 47.7%

O=C(O)c1ccc(-n2cc(CNc3cccc(Cl)c3)c(-c3ccc(F)cc3)n2)cc1
inactive: SR leukemia 130% | RPMI-8226 leukemia 89.2% | OVCAR-8 ovarian 96.3% | OVCAR-5 ovarian 112% | OVCAR-4 ovarian 100% | SK-OV-3 ovarian 106% | IGROV1 ovarian 102% | OVCAR-3 ovarian 106% | HS 578T breast 106% | NCI/ADR-RES ovarian 97.9% | T-47D breast 92.1% | BT-549 breast 108% | MDA-MB-435 melanoma 102% | SW-620 colon 110% | MCF7 breast 70% | HCT-116 colon 89.2% | HCC-2998 colon 105% | KM12 colon 94.2%

O=C(CN1CCN(c2cc(=O)n(-c3ccccc3)c3ccccc23)CC1)Nc1nc(-c2ccc(Cl)cc2)cs1
inactive: SR leukemia 56.8% | RPMI-8226 leukemia 36.7% | OVCAR-8 ovarian 59.4% | OVCAR-5 ovarian 93.1% | OVCAR-4 ovarian 19.7% | SK-OV-3 ovarian 71.4% | IGROV1 ovarian 65.5% | OVCAR-3 ovarian 67.1% | HS 578T breast 92.8% | NCI/ADR-RES ovarian 54.9% | T-47D breast 24.3% | BT-549 breast 46.5% | MDA-MB-435 melanoma 49.8% | SW-620 colon 74.3% | MCF7 breast 20.1% | HCT-116 colon 35.8% | HCC-2998 colon 92.4% | KM12 colon 64.7%

CCn1c(SCC(=O)Nc2cccc(C(=O)/C=C/c3ccccc3Cl)c2)nc2ccccc2c1=O
inactive: SR leukemia 52.2% | OVCAR-8 ovarian 98.9% | OVCAR-5 ovarian 97.7% | OVCAR-4 ovarian 86% | SK-OV-3 ovarian 106% | IGROV1 ovarian 65.7% | OVCAR-3 ovarian 69.1% | HS 578T breast 92.2% | NCI/ADR-RES ovarian 93.4% | T-47D breast 81.3% | BT-549 breast 105% | MDA-MB-435 melanoma 98.6% | SW-620 colon 72.8% | MCF7 breast 17.1% | HCC-2998 colon 91% | KM12 colon 85.3%
active: RPMI-8226 leukemia 6.75% | HCT-116 colon -26.3%
